Assay results: PubChem BioAssay (NCI)
This is part of a sample that, as a whole, favours compounds with a hit. Of some 83,000 tested, about 20% had one in any assay.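 Note: values are percent growth. 100 is the growth of untreated cells, values between 100 and 0 indicate rising inhibition; between -100 and 0 indicates cell death.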 A number with no mark means an inactive call. Activity calls are given as the source filed them. How the source made its calls: active means growth percent below 10; inactive means the rest.

test system: IGROV1 ovarian; experiment: NCI-60 one-dose screen, 48 h (100 = growth as untreated, 0 = no growth, -100 = all killed); conditions: 10 µM unless noted

Compared with `CCOC(=O)C(=O)CC(=O)N1C(=S)NC(=O)C1CC(C)C` (centres undefined), `CC(=O)C1=C(C)NC(NNC(N)=S)=NC1c1ccccc1` (centres undefined) is lower in growth: 97.5% for the first, 77.9% for the second.

Compared with `COC(=O)C(Cc1ccccc1)Nc1nc(NC(Cc2ccccc2)C(=O)OC)nc(N2CCOCC2)n1` (centres undefined), `O=C(CN1CCN(c2cc(=O)n(-c3ccccc3)c3ccccc23)CC1)Nc1nc(-c2ccc(Cl)cc2)cs1` is lower in growth: 98.6% for the first, 65.5% for the second.

First: COc1c(N2CC3CCCNC3C2)c(F)cc2c(=O)c(C(=O)N/N=C/c3ccc(F)cc3)cn(C3CC3)c12 (centres undefined)
Second: O=C(O)c1ccc(-n2cc(CNc3cc(F)c(F)c(F)c3)c(-c3ccc(F)cc3)n2)cc1
The growth of the first is higher: 97.9% for the first, 91.9% for the second.

First: Cn1cc(-c2nnc(N)nc2-c2c[nH]c3ccc(F)cc23)c2cc(F)ccc21
Second: COc1cc(-c2nc(-c3ccccc3)[nH]c2-c2ccnc(NCCCNS(=O)(=O)c3cccc(F)c3)n2)ccc1Cl
The growth of the first is lower: 35.7% for the first, 40.6% for the second.

Going from `Oc1[nH]c2ccccc2c1Nn1c(N=N/C=c2/ccc3c(c2)C=NN=3)n[nH]c1=S` to `CCn1c2ccccc2c2cc(-n3nncc3-c3ccccc3)ccc21`, the growth falls from 74.6% to 16.2%.

Going from `Cc1ccc2c(c1)C13C(=C2Br)CCCN1C(=O)c1ccccc13` (centres undefined) to `Cc1ccc(-n2c(/C=C3\C(=O)Nc4ccccc43)ccc2CO)cc1`, the growth falls from 88.5% to 75%.

Compared with `CCO/C=N/C1=C(C#N)C(c2ccc(Cl)cc2)c2sc3c(CC)cccc3c2O1` (centres undefined), `O=C1[C@H]2Cc3c([nH]c4ccccc34)[C@@H](c3ccc(Cl)cc3)N2C(=O)CN1C1CCN(Cc2ccccc2)CC1` is higher in growth: 23% for the first, 33.5% for the second.

Compared with `COc1cc2nc(Cl)nc(Nc3cccc(C4=Nc5c(N)nc(N)nc5NC(c5ccc(Cl)cc5)C4)c3)c2cc1OC` (centres undefined), `COc1cc2nc(Cl)nc(Nc3cccc(C4=Nc5c(N)nc(N)nc5NC(c5ccccc5)C4)c3)c2cc1OC` (centres undefined) is lower in growth: 87.9% for the first, 86.7% for the second.

First: CNC(=O)c1cc(N2CCc3cc(NC(=O)Nc4ccc(Cl)c(C(F)(F)F)c4)ccc32)ccn1
Second: NC(N)=Nc1ccc(Nc2cccc(Oc3ccc(Cl)c(C(F)(F)F)c3)c2)cn1
The growth of the first is higher: 57.8% for the first, 22.6% for the second.

First: N=c1c2cc(-c3ccccc3)oc2ncn1/N=C/c1ccc(Br)cc1
Second: CC(=O)c1ccc(Nc2nc(SCC(C)C)nc(-c3ccccc3)c2C#N)cc1
The growth of the first is lower: 42.8% for the first, 88.6% for the second.

First: COc1ccc(S(=O)(=O)NCCCNc2nccc(-c3[nH]c(-c4ccccc4)nc3-c3ccc(Cl)c(O)c3)n2)cc1
Second: O=C(CCn1c[n+](CC(=O)c2ccc(F)cc2)c2ccccc21)Nc1cccc2cccnc12
The growth of the first is higher: 93.6% for the first, 39.4% for the second.

Compared with `CC(=O)c1nnn(-c2c(C(=O)n3nc(C)cc3C)sc(=S)n2-c2ccccc2)c1C`, `NS(=O)(=O)c1ccc(Nc2nc(Nc3ccccc3)nc3nnc(SCC(=O)NC4CCCCC4)n23)cc1` is lower in growth: 95.6% for the first, 95.5% for the second.

Going from `Cn1ccnc1C(=O)/C=C/C=C/c1ccc(C(=O)Nc2ccc(F)cc2)cc1` to `Cc1c(F)cc(C(N)=O)cc1NCC(=O)Nc1ccc([N+](=O)[O-])cc1`, the growth rises from 10.5% to 80.1%.

Compared with `CCOC(=O)c1c(N)c(C#N)cn1-c1cc(OC)c(OC)c(OC)c1`, `CC(C)c1ccc(NCc2cn(-c3ccc(C(=O)O)cc3)nc2-c2cc(C(F)(F)F)cc(C(F)(F)F)c2)cc1` is lower in growth: 105% for the first, 92.7% for the second.

First: CS(=O)(=O)c1ncc(-c2ccccc2)cn1
Second: CNC(=O)c1c(NC(=O)c2ccccc2C(F)(F)F)sc2c1CCC(=O)C2
The growth of the first is higher: 99.5% for the first, 36.6% for the second.

`C=C(C=O)[C@@H]1CC[C@]2(COC(C)=O)CC[C@]3(C)C(CC[C@@H]4[C@@]5(C)CC[C@H](OC(C)=O)C(C)(C)[C@@H]5CC[C@]43C)[C@@H]12` (some centres undefined) was tested, and the growth was -32.8% (active).
In the case of `NC(N)=Nc1ccc(Oc2cccc(NC(N)=Nc3ccc(Br)c(C(F)(F)F)c3)c2)cc1`, the growth is reported as -16.6% (active).
`CN(Cc1ccccc1)S(=O)(=O)/N=C1\NC(=O)NC1=C(Cl)Cl` was tested, and the growth was 3.38% (active).
With `O=C1[C@H]2Cc3c([nH]c4ccccc34)[C@@H](c3ccc(Br)cc3)N2C(=O)CN1C1CCN(CC2CCCCC2)CC1` the growth was -82.2% (active).
`NC(N)=Nc1ccc(Oc2cccc(Nc3ccc(Br)c(C(F)(F)F)c3)c2)cn1` was tested, and the growth was -74.7% (active).
For `CN1CCN(Cc2ccc(NC(=O)c3cncc(C#Cc4cnc5ccc(OCC(C)(C)O)nn45)c3)cc2C(F)(F)F)CC1`, the growth was -17.3% (active).
With `O=c1[nH]c(Sc2sc3ccc(Cl)cc3c2CBr)nc(=S)[nH]1` the growth was 4.63% (active).
With `N#Cc1c(NC(=O)c2cccc(C(F)(F)F)c2F)sc2c1CCC(=O)C2` the growth was -0.691% (active).
With `COC[C@]12CCC(C)(C)C[C@H]1C1=CC[C@@H]3[C@@]4(C)CCCNC(C)(C)[C@@H]4CC[C@@]3(C)[C@]1(C)CC2` the growth was -54.4% (active).
